From PubChem BioAssay
NOMO-1 viab = STK33 inhibitor candidate reducing NOMO-1 cell viability | 37,000 tested, 7.5% active | NOMO-1 AML viability, CellTiter-Glo luminescence, 72 h | inhibition, % (test concentration not listed); in the data active = inhibition above about 80%; inconclusive = no clear call, values can overlap the other calls
PD-1 reversal = activators reversing PD-1 mediated T-cell inhibition; activation, % (no concentration beside the values); 29,000 tested, under 10 active; primary human CD4 T cells, PD-L1 beads, CellTiter-Glo 96 h; AID 2316; call rule not given here;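 also: 0% = median vehicle wells and 100% = positive control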
STK33 inh = human STK33 kinase inhibition. Q9BYT3. ADP-Glo luminescence, MBP substrate. inhibition, % at 12.5 µM. 27,000 tested, 0.44% active. AID 2322; in the data active = inhibition above about 20%; inconclusive = no clear call, values can overlap the other calls
Target sequence (Q9BYT3 whole entry, looked up): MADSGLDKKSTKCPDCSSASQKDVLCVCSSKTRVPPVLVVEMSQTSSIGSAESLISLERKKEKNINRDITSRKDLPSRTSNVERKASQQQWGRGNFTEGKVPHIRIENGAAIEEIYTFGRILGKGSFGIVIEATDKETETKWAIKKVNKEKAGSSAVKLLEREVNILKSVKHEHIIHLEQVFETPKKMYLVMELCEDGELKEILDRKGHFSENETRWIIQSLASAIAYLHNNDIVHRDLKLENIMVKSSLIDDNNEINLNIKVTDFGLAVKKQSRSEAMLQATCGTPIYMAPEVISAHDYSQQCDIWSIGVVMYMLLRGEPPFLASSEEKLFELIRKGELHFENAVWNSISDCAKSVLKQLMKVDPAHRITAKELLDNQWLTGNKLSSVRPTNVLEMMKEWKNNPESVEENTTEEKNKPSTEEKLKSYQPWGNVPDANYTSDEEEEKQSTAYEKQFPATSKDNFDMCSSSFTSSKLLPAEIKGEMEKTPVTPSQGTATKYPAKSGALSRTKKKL
* = called active by the depositor; u = inconclusive; x = no result shown. This is one part of a sample in which hits are shown more often than they occur.

SMILES	NOMO-1 viab	PD-1 reversal	STK33 inh
CC(C)c1cc2c(cc1O)[C@@]1(C)C[C@@H](O)CC(C)(C)C1CC2 (stereo partly specified)	103*	-1	-3
CC1(C)C2CC(=O)[C@]3(C)C(CC[C@@]4(C)[C@H](c5ccoc5)OC(=O)[C@H]5O[C@]543)[C@@]2(C)C(=O)C[C@H]1O (stereo partly specified)	17	x	0
CCC(C)(O)C(=O)O[C@H]1C(=O)O[C@@H]2C[C@H]3C(C)=CC(=O)[C@@H](O)[C@]3(C)[C@H]3[C@@]4(O)OC[C@]32[C@@H]1[C@@H](C)[C@H]4O (stereo partly specified)	124*	-7	-3
CC(C)c1cc2c(cc1O)[C@@]1(C)C[C@@H](O)CC(C)(CO)C1CC2 (stereo partly specified)	18	1	-1
CC1(C)C(C(=O)Nc2ccccc2C(F)(F)F)C1(C)C	8	-1	-1
COc1ccc(C(=O)O[C@H]2CC[C@@]3(C)[C@@H]4CC[C@H]5[C@]6(O)C[C@H](O)[C@@]7(O)[C@@H](CN8C[C@@H](C)CC[C@H]8[C@@]7(C)O)[C@]6(O)C[C@@]53O[C@]24O)cc1OC	-7	x	0
C[C@@H]1O[C@@H](OC2CCC3(C)C4CCC5(C)C(C6=CC(=O)OC6)CCC5(O)C4CC[C@H]3C2)[C@H](O)[C@H](O)[C@H]1O (stereo partly specified)	109*	-16	-2
C/C(CC(c1ccccc1)c1c(O)c2ccccc2oc1=O)=N/O (stereo unspecified)	-8	2	x
CC[C@@]12CCCN3CC[C@]4(c5cccc(OC)c5N(C(C)=O)[C@@H]4CC1)[C@H]32	22	2	1
CCN(CC)C(=O)N[C@@H]1C[C@@H]2c3cccc4[nH]cc(c34)C[C@H]2N(C)C1	14	x	0
O=c1cccc2n1C[C@H]1CNCC2C1	6	x	4
C[C@]12C=CC(=O)C=C1CCC1C2CC[C@]2(C)C(=O)CCC12 (stereo partly specified)	-17	x	2
CC(=O)OC[C@]12C[C@H](O)C(C)=C[C@H]1O[C@@H]1[C@H](O)[C@@H](OC(C)=O)[C@@]2(C)[C@]12CO2	123*	-5	-2
CC(=O)O[C@@H](c1nc2ccccc2c(=O)n1[C@@H]1C[C@@]2(OC1=O)c1ccccc1N1C(=O)[C@H](C)N(O)[C@@H]12)C(C)C	84*	-1	-11
Cc1cc(OC(=O)N(C)C)cc(=O)n1C	17	0	x
CCc1cccc(CC)c1N(COC)C(=O)CCl	50	x	0
c1cncc([C@H]2CCCCN2)c1	-5	x	-2
CCc1ccc(CN2CCN(Cc3cccc(OC)c3)CC2)cc1	26	0	x
CC(=O)O[C@H]1C[C@H](O[C@H]2[C@@H](O)C[C@H](O[C@H]3[C@@H](O)C[C@H](O[C@H]4CC[C@@]5(C)C(CCC6C5C[C@@H](O)[C@]5(C)[C@@H](C7=CC(=O)OC7)CC[C@]65O)C4)O[C@@H]3C)O[C@@H]2C)O[C@H](C)[C@H]1O[C@@H]1O[C@H](CO)[C@@H](O)[C@H](O)[C@H]1O (stereo partly specified)	107*	x	-3
CC12C/C(=C\c3ccccc3)C(=O)C[C@@H]1CCC1C2CCC2(C)C1CC[C@]2(C)O (stereo partly specified)	2	-1	x
COc1ccc([C@H]2Oc3c(I)c(OC)cc(OC)c3C[C@@H]2O)cc1OC	22	x	7
COC1=CC(=O)OC(/C=C/c2ccccc2)C1 (stereo unspecified)	-14	-3	2
COc1ccc2c3c4n(c2c1)[C@@H](C=C(C)C)OOC(C)(C)C[C@@H]4N1C(=O)[C@@H]2CCCN2C(=O)[C@]1(O)[C@H]3OCC=C(C)C	56	-1	-6
O=C(NC(=O)c1c(F)cccc1F)Nc1cc(Cl)c(OC(F)(F)C(F)C(F)(F)F)cc1Cl (stereo unspecified)	18	x	1
C[C@@H]1CN(C2CCC(C#N)(c3ccc(F)cc3)CC2)CC[C@]1(C(=O)O)c1ccccc1 (stereo partly specified)	-13	x	2
SMILES	NOMO-1 viab	PD-1 reversal	STK33 inh
CCOC(=O)C1=NN(c2ccc(C)cc2)C2c3cccc4cccc(c34)C12 (stereo unspecified)	22	0	x
C[C@@H]1O[C@@H](O[C@H]2C[C@@H](O)[C@]3(CO)[C@H]4[C@H](O)C[C@]5(C)[C@@H](C6=CC(=O)OC6)CC[C@]5(O)[C@@H]4CC[C@]3(O)C2)[C@H](O)[C@H](O)[C@H]1O	119*	x	-6
C/C=C1/CN2C3Cc4c([nH]c5ccc(O)cc45)C2(O)CC1C3CO (stereo unspecified)	20	1	4
Cc1ccccc1NC1=NCC(C)(C)S1	-3	1	x
Fc1ccc(C(OCCN2CCN(CCCc3ccccc3)CC2)c2ccc(F)cc2)cc1	103*	x	2
CC[C@@H]1/C=C\C=C\C[C@H](C)C(O)[C@](C)(O)C(=O)[C@H](C)C(O)[C@H](C)C(=O)[C@H](C)[C@@H](O)[C@H](C)/C=C/C(=O)O[C@H]2[C@@H](C)[C@@H](CC1)O[C@@]1(CC[C@@H](C)[C@@H](C[C@H](C)O)O1)[C@@H]2C (stereo partly specified)	124*	-15	-1
Cn1cc(C(=O)C(=O)N[C@H]2CN3CCC2CC3)c2ccccc21	-7	3	0
O=C(Cn1cc(C(=O)c2ccccc2)c2ccccc21)Nc1ccc(F)cc1	49	0	-2
O=c1c2ccccc2nc(CSc2ncnc3ccccc23)n1-c1ccccc1F	u	-9	6
CCCCC/C=C\C/C=C\C/C=C\C/C=C\CCCC(=O)NCc1ccc(O)c(OC)c1	117*	x	-7
CC(=O)OC[C@]12CCC(C)=C[C@H]1O[C@@H]1[C@H](O)[C@@H](OC(C)=O)[C@@]2(C)[C@]12CO2	109*	-10	2
N#CC(C#N)=NNc1ccc(OC(F)(F)F)cc1	141*	-50	5
COC(=O)[C@@]12C(=O)C(C)C(=O)[C@]1(C)C(C)=C[C@H]1[C@]3(C)CC[C@H](OC(C)=O)C(C)(C)[C@H]3CC[C@@]12C (stereo partly specified)	17	3	-3
C[C@H]1O[C@@H](O[C@H]2[C@@H](O)C[C@H](O[C@H]3[C@@H](O)C[C@H](O[C@H]4CC[C@@]5(C)[C@H](CC[C@@H]6[C@@H]5CC[C@]5(C)[C@@H](C7=CC(=O)OC7)CC[C@]65O)C4)O[C@@H]3C)O[C@@H]2C)C[C@H](O)[C@@H]1O	124*	-34	-8
CN[C@@H]1C[C@@]2(C)O[C@@H]([C@@H]1OC)n1c3ccccc3c3c4c(c5c6ccccc6n2c5c31)C(=O)NC4	114*	x	131*
CC(=O)Nc1ccc(Cc2ccc(NC(C)=O)cc2)cc1	25	-1	x
C/C1=C/C(=O)O[C@@H]2C[C@@H](CC[C@H](C)/C=C\CC1)O[C@@](O)([C@@H]1CSC(=O)N1)C2	114*	x	-2
C=CC(C)(C)[C@]12C=C(OC)C(=O)N3/C(=C/c4cnc[nH]4)C(=O)N[C@@]31N(OC)c1ccccc12	101*	0	0
C[C@H]1CN([C@@H](C)CO)C(=O)CCCn2cc(nn2)CO[C@H]1CN(C)C(=O)Oc1ccc2ccccc2c1	x	x	0
Cc1cc(OCC(=O)N(C)C)c2c3c(c(=O)oc2c1)CCCC3	-6	-1	x
C[C@H](CO)N1C[C@H](C)[C@H](CN(C)C(=O)Oc2ccccc2)OCc2cnnn2CCCC1=O	x	x	-9
